Measurements reported in PubChem BioAssay (Tox21).
Where “and” joins values, the source holds several entries; their conditions need not be identical. Equal entries are not always repeated. Results filed as inconclusive are left out. Calls of active or inactive are those of the source. Unless noted, calls come from the whole dose curve; as a rule, active = well fitted curve in the direction sought with a large enough effect in the repeat runs; inconclusive = weak or mixed curves; inactive = no such curve, though single readings can be large; an effect the other way counts as inactive or inconclusive.

Assays:
[1] = biological target: Estrogen receptor beta (Homo sapiens) (UniProt Q92731); assay: qHTS assay to identify small molecule antagonists of the estrogen receptor beta (ER-beta) signaling pathway (AID 1259378; active = well fitted inhibition curve with a large enough effect in the signal ratio in the repeat runs, not every such curve was filed as active; the % refers to the signal ratio; note: potency is the fitted concentration of half-maximal effect)
In short: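 ER-beta-UAS-bla HEK293T (GripTite) cells in 2% charcoal-stripped FBS medium were preincubated 6 hr at 37C, dosed with compound, then stimulated with 1 nM E2 (final) for 16 hr; beta-lactamase reporter read by B/G FRET fluorescence after 2 hr substrate loading.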

[2] = qHTS assay to identify small molecule agonists of the androgen receptor (AR) signaling pathway in the presence of an antagonist - cell viability counter screen (AID 1259379); note: nearly all actives have a fitted effect of over 25% in size; note: potency is the fitted concentration of half-maximal effect
In short: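 Each compound was tested at 15 concentrations on MDA-kb2 cells in the presence of 3.0uM nilutamide. Viability was measured by CellTiter-Fluor fluorescence after a 16 hr incubation at 37C in a CO2-free atmosphere.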

[3] = qHTS assay to identify small molecule agonists of the estrogen receptor beta (ER-beta) signaling pathway - cell viability counter screen (AID 1259380); note: nearly all actives have a fitted effect of over 30% in size; note: potency is the fitted concentration of half-maximal effect
In short: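 Compounds dissolved in DMSO were pin-transferred onto ER-beta-UAS-bla HEK293T cells that had settled 6 hr, and exposure ran 16 hr at 37C. Following the reporter read, CellTiter-Glo luminescence after 30 min at room temperature indicated cytotoxicity.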

[4] = qHTS assay to identify small molecule antagonists of the estrogen receptor beta (ER-beta) signaling pathway - cell viability counter screen (AID 1259382); note: nearly all actives have a fitted effect of over 55% in size; note: potency is the fitted concentration of half-maximal effect
In short: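 CellTiter-Glo ATP luminescence measured after the LiveBLAzer read in the same wells; ER-beta-UAS-bla HEK293T cells, 16 hr compound treatment with 1nM 17-beta-estradiol agonist at 37C, 5% CO2.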

[5] = qHTS assay to identify small molecule agonists or antagonists of the thyroid stimulating hormone receptor (TSHR) signaling pathway - wild type cell line counter screen (AID 1259384; calls by dose curve)
In short: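 Wild-type HEK293 cells were plated 18 h at 37 C/5% CO2, pin-dosed with compound plus Ro20-1724 medium, held 30 min at room temperature, then given cAMP-d2 and anti-cAMP-cryptate; fluorescence was read after 1 h. Fifteen concentrations, triplicate.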

[6] = biological target: Thyrotropin receptor (Homo sapiens) (UniProt P16473); assay: qHTS assay to identify small molecule antagonists of the thyroid stimulating hormone receptor (TSHR) signaling pathway (AID 1259385; calls by dose curve; note: nearly all actives have a fitted effect of over 20% in size; note: potency is the fitted concentration of half-maximal effect)
In short: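 TSHR-HEK293 cells were plated and held 18 h at 37C/5% CO2, then given compound plus Ro20-1724 and stimulated with TSH at 1.5 ng/mL final. After 30 min at room temperature, cAMP was detected with cAMP-d2/anti-cAMP-cryptate (1 h) by fluorescence.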

[7] = qHTS assay to identify small molecule agonists of the estrogen receptor alpha (ER-alpha) signaling pathway in the presence of an antagonist - cell viability counter screen (AID 1259386);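 note: cells exposed to compounds for 22 h at 37 °C before the viability read; nearly all actives have a fitted effect of over 30% in size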; note: potency is the fitted concentration of half-maximal effect
In short: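 Using estrogen-depleted VM7Luc4E2 cells, the 15-concentration compound series was applied together with 10.0nM ICI-182,780 and incubated 22hr at 37C/5% CO2. Cell viability was then scored by CellTiter-Fluor.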

[8] = biological target: Progesterone receptor (Homo sapiens) (UniProt P06401); assay: qHTS assay to identify small molecule agonists of the progesterone receptor (PR) signaling pathway (AID 1346784; calls by dose curve; note: nearly all actives have a fitted effect of over 30% in size)
In short: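 Seed PR-UAS-bla HEK 293T cells (2% charcoal-stripped FBS), incubate 6 hr at 37C; add compounds in DMSO, 16 hr at 37C; add LiveBLAzer B/G substrate, 2 hr RT; read fluorescence intensity.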

[9] = qHTS assay to identify small molecule antagonists of the TGF-beta/Smad signaling pathway - cell viability counter screen (AID 1346824); note: nearly all actives have a fitted effect of over 50% in size
In short: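 SBE-bla HEK 293T cells were plated overnight at 37 C, then given compounds in DMSO plus TGF-beta1 (added as 0.25 ng/mL solution) for 5 hr. After the bla read, CellTiter-Glo was added to the same wells and luminescence read after 30 min at room temperature.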

[10] = qHTS assay to identify small molecule agonists of the TGF-beta/Smad signaling pathway - cell viability counter screen (AID 1346829); note: top concentration of the series differs between compounds; nearly all actives have a fitted effect of over 45% in size
In short: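 Same-well cytotoxicity: CellTiter-Glo added after the 2 hr room-temperature beta-lactamase substrate step, luminescence measured 30 min later; cells had 5 hr of compound at 37 C.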

[11] = qHTS assay to identify small molecule agonists of the TGF-beta/Smad signaling pathway (AID 1346859; active = well fitted activation curve with a large enough effect in the signal ratio in the repeat runs, not every such curve was filed as active; the % refers to the signal ratio; note: series mostly up to about 77 µM)
In short: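 Beta-lactamase reporter activity downstream of Smad binding elements was measured in stably transfected HEK 293T cells; compounds were incubated for 5 hr, substrate for 2 hr at room temperature.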

[12] = biological target: Thyrotropin-releasing hormone receptor (Homo sapiens) (UniProt P34981); assay: qHTS assay to identify small molecule antagonists of the thyrotropin-releasing hormone receptor (TRHR) signaling pathway (AID 1346877; active = well fitted inhibition curve with a large enough effect in the repeat runs, not every such curve was filed as active; note: series mostly up to about 51 µM)
In short: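 Calcium signal in dye-loaded TRHR/HEK293 cells; compounds added 5 min before TRH (1 nM final); fluorescence monitored 3 min at 1 s steps.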

[13] = biological target: Thyrotropin-releasing hormone receptor (Homo sapiens) (UniProt P34981); assay: qHTS assay to identify small molecule agonists of the thyrotropin-releasing hormone receptor (TRHR) signaling pathway (AID 1346891; calls by dose curve;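 note: HEK293 cells expressing TRHR with calcium dye readout; series mostly up to about 58 µM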)
In short: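 Overnight-plated (18 h, 37 °C, 5% CO2) TRHR-Hek293 cells; 2 h calcium dye at 37 °C; compound in DMSO; 3-min kinetic fluorescence read.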

[14] = Human pregnane X receptor (PXR) small molecule agonists, qHTS cell viability counter screen (AID 1346977); note: nearly all actives have a fitted effect of over 50% in size; note: potency is the fitted concentration of half-maximal effect
In short: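 After a 5hr pre-incubation, PXR-Luc HepG2 cells received compounds plus positive control in DMSO and were kept 24hr at 37C. Cell viability was quantified by fluorescence from CellTiter-Fluor added for the final hour.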

[15] = Caspase-3/7 induction in HepG2 cells by small molecules, qHTS assay (AID 1346978); note: nearly all actives have a fitted effect of over 15% in size; note: potency is the fitted concentration of half-maximal effect
In short: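 Wild-type HepG2 cells (2,000/well) were settled 5 h at 37 C, 5% CO2, then exposed to compounds in DMSO for 17 h. Caspase-3/7 activity was read by luminescence 30 min after adding Caspase-Glo 3/7 reagent at room temperature.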

[16] = biological target: Progesterone receptor (Homo sapiens) (UniProt P06401); assay: qHTS assay to identify small molecule antagonists of the progesterone receptor (PR) signaling pathway (AID 1346795; active = well fitted inhibition curve with a large enough effect in the signal ratio in the repeat runs, not every such curve was filed as active; the % refers to the signal ratio; note: potency is the fitted concentration of half-maximal effect)
In short: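 Screening used a GripTite HEK293T line with PR-responsive UAS-beta-lactamase. Cells were challenged with compound in the presence of 1 nM R5020 final for 16 hr at 37C; B/G FRET substrate, 2 hr room temperature, fluorescence.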

[17] = biological target: Androgen receptor (Homo sapiens) (UniProt P10275); assay: qHTS assay to identify small molecule agonists of the androgen receptor (AR) signaling pathway in the presence of an antagonist (AID 1259381; calls by dose curve; note: nearly all actives have a fitted effect of over 15% in size)
In short: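 Plated MDA-kb2 cells (3,000/well) were pre-incubated 5hr, given nilutamide (3.0uM final) or buffer, then dosed with compounds in DMSO at 15 concentrations. Luciferase activity was quantified by luminescence after 16hr at 37C.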

[18] = biological target: Estrogen receptor (Homo sapiens) (UniProt P03372); assay: qHTS assay to identify small molecule agonists of the estrogen receptor alpha (ER-alpha) signaling pathway in the presence of an antagonist (AID 1259383; calls by dose curve; note: top concentration of the series differs between compounds; nearly all actives have a fitted effect of over 15% in size)
In short: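 Luminescent ERE-luciferase reporter, VM7Luc4E2 cells (endogenous ER-alpha); 10.0nM ICI-182,780 final; 15-point compound titration; 22hr at 37C; ONE-Glo, 30min RT.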

[19] = qHTS assay to identify small molecule agonists of the progesterone receptor (PR) signaling pathway - cell viability counter screen (AID 1346799; calls by dose curve; note: nearly all actives have a fitted effect of over 45% in size; note: potency is the fitted concentration of half-maximal effect)
In short: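 Using the same plates as the PR reporter screen, HEK293T PR-UAS-bla cells received compounds for 16 hr at 37C and were then lysed with CellTiter-Glo; luminescence was read 30 min later at room temperature.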

[20] = qHTS assay to identify small molecule antagonists of the progesterone receptor (PR) signaling pathway - cell viability counter screen (AID 1346798); note: nearly all actives have a fitted effect of over 50% in size; note: potency is the fitted concentration of half-maximal effect
In short: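 Measures cytotoxicity in parallel with the PR antagonist reporter read: HEK293T PR-UAS-bla cells get compound and R5020 for 16 hr, and remaining viable cells are quantified by CellTiter-Glo luminescence.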

Measured: Potency

Chain of Androgen receptor (Homo sapiens) (P10275 whole entry, looked up): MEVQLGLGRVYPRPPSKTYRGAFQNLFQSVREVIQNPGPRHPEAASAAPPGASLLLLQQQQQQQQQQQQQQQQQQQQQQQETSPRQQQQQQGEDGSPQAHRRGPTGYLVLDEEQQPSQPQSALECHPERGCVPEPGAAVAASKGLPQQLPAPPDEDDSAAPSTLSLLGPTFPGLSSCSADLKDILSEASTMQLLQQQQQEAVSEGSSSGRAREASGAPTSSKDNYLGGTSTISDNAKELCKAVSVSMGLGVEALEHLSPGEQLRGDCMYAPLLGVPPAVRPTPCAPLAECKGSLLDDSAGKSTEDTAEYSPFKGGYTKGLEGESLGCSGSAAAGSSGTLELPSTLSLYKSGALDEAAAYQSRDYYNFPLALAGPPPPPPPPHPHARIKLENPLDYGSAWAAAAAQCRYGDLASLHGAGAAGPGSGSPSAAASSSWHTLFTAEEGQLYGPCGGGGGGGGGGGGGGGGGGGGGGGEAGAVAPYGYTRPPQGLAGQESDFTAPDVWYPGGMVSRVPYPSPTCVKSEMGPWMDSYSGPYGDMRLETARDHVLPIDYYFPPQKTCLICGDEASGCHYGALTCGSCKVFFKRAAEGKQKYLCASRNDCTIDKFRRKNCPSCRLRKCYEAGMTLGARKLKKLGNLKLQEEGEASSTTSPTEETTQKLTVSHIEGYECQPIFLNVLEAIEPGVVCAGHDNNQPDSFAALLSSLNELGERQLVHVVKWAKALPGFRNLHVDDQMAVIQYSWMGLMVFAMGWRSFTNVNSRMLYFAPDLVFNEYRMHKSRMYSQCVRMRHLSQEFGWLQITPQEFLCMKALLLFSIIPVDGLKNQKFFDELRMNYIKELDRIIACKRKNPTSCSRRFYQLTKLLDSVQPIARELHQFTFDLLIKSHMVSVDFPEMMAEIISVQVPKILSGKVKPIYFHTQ
Chain of Progesterone receptor (Homo sapiens) (P06401 whole entry, looked up): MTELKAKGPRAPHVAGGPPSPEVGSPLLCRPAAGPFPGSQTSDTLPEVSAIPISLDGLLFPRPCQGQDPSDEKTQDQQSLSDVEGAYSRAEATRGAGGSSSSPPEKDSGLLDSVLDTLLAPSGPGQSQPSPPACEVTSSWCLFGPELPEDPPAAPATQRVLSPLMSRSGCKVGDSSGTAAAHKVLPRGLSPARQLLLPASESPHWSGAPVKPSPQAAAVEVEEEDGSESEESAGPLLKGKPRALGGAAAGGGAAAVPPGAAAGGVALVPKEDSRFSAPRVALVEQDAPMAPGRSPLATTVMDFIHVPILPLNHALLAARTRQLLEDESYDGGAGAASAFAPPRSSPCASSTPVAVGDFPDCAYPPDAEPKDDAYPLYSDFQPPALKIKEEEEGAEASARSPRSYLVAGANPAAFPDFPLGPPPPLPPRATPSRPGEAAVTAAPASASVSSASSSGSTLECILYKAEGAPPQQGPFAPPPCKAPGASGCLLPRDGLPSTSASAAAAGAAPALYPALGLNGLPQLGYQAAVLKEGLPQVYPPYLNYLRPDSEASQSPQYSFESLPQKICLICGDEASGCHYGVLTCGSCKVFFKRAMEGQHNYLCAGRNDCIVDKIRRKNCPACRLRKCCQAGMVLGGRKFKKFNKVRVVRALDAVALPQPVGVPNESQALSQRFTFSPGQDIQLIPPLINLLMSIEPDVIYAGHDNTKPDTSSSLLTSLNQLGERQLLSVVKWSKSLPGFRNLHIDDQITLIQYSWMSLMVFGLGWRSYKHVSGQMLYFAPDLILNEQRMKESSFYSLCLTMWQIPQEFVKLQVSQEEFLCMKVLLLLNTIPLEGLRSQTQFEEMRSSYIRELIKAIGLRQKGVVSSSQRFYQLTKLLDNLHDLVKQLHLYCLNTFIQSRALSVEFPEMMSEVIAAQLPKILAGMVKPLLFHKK
Chain of Estrogen receptor beta (Homo sapiens) (Q92731 whole entry, looked up): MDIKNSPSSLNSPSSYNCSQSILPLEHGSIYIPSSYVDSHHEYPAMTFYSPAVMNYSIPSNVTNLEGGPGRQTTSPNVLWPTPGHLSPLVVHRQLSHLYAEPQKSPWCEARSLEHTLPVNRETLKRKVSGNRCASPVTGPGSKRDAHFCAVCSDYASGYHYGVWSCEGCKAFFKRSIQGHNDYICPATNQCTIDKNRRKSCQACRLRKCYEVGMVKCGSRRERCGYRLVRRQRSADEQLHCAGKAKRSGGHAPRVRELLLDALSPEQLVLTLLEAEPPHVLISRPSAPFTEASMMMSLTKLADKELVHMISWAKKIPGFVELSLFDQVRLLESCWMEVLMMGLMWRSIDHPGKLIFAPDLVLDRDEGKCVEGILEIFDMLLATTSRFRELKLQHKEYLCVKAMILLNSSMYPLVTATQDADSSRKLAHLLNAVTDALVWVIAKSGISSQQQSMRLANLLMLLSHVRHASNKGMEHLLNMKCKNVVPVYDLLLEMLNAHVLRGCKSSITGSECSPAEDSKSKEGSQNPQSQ
Chain of Estrogen receptor (Homo sapiens) (P03372 whole entry, looked up): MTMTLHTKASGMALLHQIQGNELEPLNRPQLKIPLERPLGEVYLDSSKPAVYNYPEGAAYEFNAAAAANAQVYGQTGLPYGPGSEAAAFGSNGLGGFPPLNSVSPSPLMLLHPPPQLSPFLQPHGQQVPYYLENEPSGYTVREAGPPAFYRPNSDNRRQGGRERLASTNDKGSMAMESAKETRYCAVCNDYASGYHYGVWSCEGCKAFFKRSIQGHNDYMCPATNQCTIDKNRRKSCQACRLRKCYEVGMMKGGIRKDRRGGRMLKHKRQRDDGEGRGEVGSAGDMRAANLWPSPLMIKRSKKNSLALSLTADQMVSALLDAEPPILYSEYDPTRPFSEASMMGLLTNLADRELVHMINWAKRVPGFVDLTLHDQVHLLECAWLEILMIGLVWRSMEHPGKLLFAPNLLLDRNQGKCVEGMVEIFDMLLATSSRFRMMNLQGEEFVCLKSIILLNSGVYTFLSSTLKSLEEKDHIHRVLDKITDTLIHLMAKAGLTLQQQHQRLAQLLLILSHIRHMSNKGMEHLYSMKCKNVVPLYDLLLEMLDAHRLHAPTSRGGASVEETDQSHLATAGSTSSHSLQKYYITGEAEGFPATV
Chain of Thyrotropin-releasing hormone receptor (Homo sapiens) (P34981 whole entry, looked up): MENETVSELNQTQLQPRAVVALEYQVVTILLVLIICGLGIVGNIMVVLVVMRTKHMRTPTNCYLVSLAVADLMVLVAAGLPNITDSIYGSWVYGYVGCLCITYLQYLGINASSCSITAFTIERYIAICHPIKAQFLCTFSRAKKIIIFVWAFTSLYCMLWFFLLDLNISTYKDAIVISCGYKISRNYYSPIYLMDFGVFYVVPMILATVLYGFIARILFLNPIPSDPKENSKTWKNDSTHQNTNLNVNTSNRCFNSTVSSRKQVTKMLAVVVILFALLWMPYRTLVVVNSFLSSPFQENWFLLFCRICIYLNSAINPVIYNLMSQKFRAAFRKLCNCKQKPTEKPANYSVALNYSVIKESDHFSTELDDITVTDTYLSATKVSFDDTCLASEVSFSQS
Chain of Thyrotropin receptor (Homo sapiens) (P16473 whole entry, looked up): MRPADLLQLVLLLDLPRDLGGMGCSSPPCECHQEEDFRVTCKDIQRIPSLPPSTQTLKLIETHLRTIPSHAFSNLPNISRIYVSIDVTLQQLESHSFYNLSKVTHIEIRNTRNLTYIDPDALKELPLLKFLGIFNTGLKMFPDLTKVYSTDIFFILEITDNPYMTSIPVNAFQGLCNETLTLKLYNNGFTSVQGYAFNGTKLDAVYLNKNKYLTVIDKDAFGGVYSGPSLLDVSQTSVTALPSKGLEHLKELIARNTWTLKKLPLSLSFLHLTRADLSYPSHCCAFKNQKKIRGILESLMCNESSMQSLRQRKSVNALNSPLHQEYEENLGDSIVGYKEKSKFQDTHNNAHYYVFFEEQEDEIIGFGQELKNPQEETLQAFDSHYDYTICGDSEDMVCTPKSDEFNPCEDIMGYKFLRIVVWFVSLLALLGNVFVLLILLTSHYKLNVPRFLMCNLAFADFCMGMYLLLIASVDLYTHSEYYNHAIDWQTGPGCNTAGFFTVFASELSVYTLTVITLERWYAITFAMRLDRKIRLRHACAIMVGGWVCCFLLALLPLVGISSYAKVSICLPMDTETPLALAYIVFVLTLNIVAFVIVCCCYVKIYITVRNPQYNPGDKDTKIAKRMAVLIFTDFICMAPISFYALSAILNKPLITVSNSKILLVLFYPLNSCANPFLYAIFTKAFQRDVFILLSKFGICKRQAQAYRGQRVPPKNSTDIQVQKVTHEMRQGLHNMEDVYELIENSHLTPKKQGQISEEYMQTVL

COC(=O)NCCC[Si](OC)(OC)OC
inactive: [1] | [2] | [3] | [4] | [5] | [6] | [7] | [8] | [9] | [10] | [11] | [12] | [13] | [14] | [15]

Cc1ccc(-n2[nH]c(C)c(N=Nc3cccc(-c4cccc(C(=O)O)c4)c3O)c2=O)cc1C
inactive: [5] | [6] | [8] | [9] | [10] | [11] | [12] | [13] | [15]
active: [1] 8.41 µM | [2] 29.8 µM | [3] 26.6 µM | [7] 29.8 µM | [16] 18.8 µM

COc1ccccc1OCCNCC(O)COc1cccc2[nH]c3ccccc3c12 (stereo not given)
inactive: [17] | [18] | [5] | [9] | [10] | [11] | [13]
active: [1] 7.5 µM | [2] 29.8 µM | [4] 11.9 µM | [6] 33.5 µM | [19] 15 µM

CCCCCCCC/C=C\CCCCCCCC(=O)OCCOC(=O)CCCCCCC/C=C\CCCCCCCC
inactive: [1] | [2] | [3] | [4] | [5] | [6] | [7] | [8] | [20] | [19] | [9] | [10] | [11] | [14] | [15]

O=C1NC2CCCCN2C12CCN(CCCN1c3ccccc3CCc3ccc(Cl)cc31)CC2 (stereo not given)
inactive: [5] | [8] | [9] | [12] | [13]
active: [1] 23.7 µM | [2] 26.6 µM | [3] 26.6 µM | [4] 26.6 µM | [7] 29.8 µM | [16] 26.6 µM | [20] 26.6 µM | [19] 23.7 µM | [14] 26.6 µM | [15] 29.8 µM

CCCCNc1c(C(=O)OCC)c(C)nc2c1cnn2CC
inactive: [1] | [2] | [3] | [4] | [5] | [6] | [20] | [9] | [10] | [11] | [15]
active: [16] 26.6 µM

CC(C)c1ccc(O)c(C(C)C)c1
active: [15] 61.1 µM
inactive: [1] | [2] | [4] | [18] | [5] | [6] | [8] | [16] | [20] | [19] | [9] | [10] | [11] | [12] | [13] | [14]

c1ccc(Nc2cccc3ccccc23)cc1
active: [1] 31 µM and 54.5 µM | [3] 54.5 µM | [16] 13.9 µM
inactive: [2] | [5] | [6] | [7] | [20] | [19] | [10] | [11] | [12] | [13] | [15]

CCCCOc1ccc(C(=O)CCN2CCCCC2)cc1
active: [2] 29.8 µM
inactive: [1] | [4] | [18] | [5] | [8] | [16] | [20] | [19] | [9] | [10] | [11] | [12] | [13] | [15]

CC(C)=CCCC(C)O (stereo not given)
inactive: [1] | [2] | [17] | [4] | [18] | [5] | [6] | [7] | [8] | [16] | [20] | [9] | [10] | [11] | [15]

Clc1ccc(C(c2ccccc2Cl)C(Cl)Cl)cc1 (stereo not given)
active: [1] 19.3 µM | [3] 48.6 µM | [16] 3.44 µM
inactive: [2] | [4] | [5] | [6] | [7] | [8] | [20] | [9] | [10] | [11] | [13] | [14] | [15]

CN(Cc1cc(Br)cc(Br)c1N)C1CCCCC1
inactive: [1] | [2] | [4] | [18] | [5] | [7] | [8] | [20] | [9] | [10] | [11] | [12] | [15]
active: [6] 29.8 µM

CC(C)(C)c1cc(/C=C2\SC(=N)NC2=O)cc(C(C)(C)C)c1O
inactive: [2] | [4] | [18] | [5] | [6] | [9] | [10] | [11] | [12] | [13] | [15]
active: [1] 21.7 µM | [16] 61.1 µM

C/C=C/C(=O)C1=C(C)CCCC1(C)C
inactive: [1] | [2] | [17] | [4] | [18] | [5] | [6] | [7] | [8] | [16] | [20] | [9] | [10] | [11] | [15]

CCCCOCC
inactive: [1] | [2] | [3] | [4] | [5] | [6] | [7] | [8] | [16] | [20] | [19] | [9] | [10] | [11] | [14] | [15]

CN(C)CCN1CCOCC1
inactive: [1] | [2] | [3] | [4] | [5] | [6] | [8] | [16] | [20] | [19] | [9] | [10] | [11] | [12] | [13] | [14] | [15]
